# Screening data: PubChem BioAssay, National Center for Advancing Translational Sciences (NCATS)
# Most compounds without a hit are left out; they make up all but 21% or so of the library.
# CHX counter: affects cycloheximide protein synthesis inhibition readout, counter-screen; AID 2314; actives 12% (n = 300,000); max response, %; cell reporter, cycloheximide protein synthesis inhibition counterscreen; in the data active = max response mostly above about 13%, no sharp cut-off; inactive = mostly below about 14%; note: read at 38.3 µM for the half of the compounds with a filed dose; 0% is about no effect
# Pf growth 96h: P. falciparum growth inhibition at 96 hour, primary screen for plastid delayed-death inhibitors. P. falciparum luciferase reporter growth, 96 h. Potency, µM (series often up to 28.7 µM), without a hit: at the highest dose activity change, negative = inhibition, actives largely listed as inhibitors. actives 6.9% (n = 320,000); note: potency is the fitted concentration of half-maximal effect; % is set by controls: 0 for no effect and ±100 for the full control effect
#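 Plates of compound plus infected erythrocytes (2% hematocrit, 0.05% parasitemia final) incubate 96 hours, 37 C, 5% CO2. Detection reagent added; reduced luminescence from the parasites' luciferase reporter flags inhibition.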
# Shiga inhibitor: inhibitors of Shiga toxin in Vero cells; inhibition, % at 38.7 µM; actives 9.2% (n = 290,000); AID 2315; Vero cells, Shiga toxin protein synthesis inhibition reporter; in the data active = inhibition mostly above about 28%, no sharp cut-off; inactive = mostly below about 43%; note: 0% is about no effect
# Pf growth 48h: P. falciparum growth inhibition at 48 hours (one generation); P. falciparum luciferase growth in erythrocytes, 48 h; Potency, µM (highest dose often 28.7 µM), without a hit: top-dose activity change, negative = inhibition, hits mostly inhibitors; actives 5.9% (n = 310,000); AID 504832; note: potency is the fitted concentration of half-maximal effect; % is set by controls: 0 for no effect and ±100 for the full control effect
#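 Read-out is firefly luciferase luminescence from an integrated reporter in P. falciparum, so falling signal marks reduced parasite growth. Infected erythrocytes were at 2% hematocrit and 0.1% parasitemia (final) in Albumax-supplemented RPMI 1640.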
# HCMV inh: blocks human cytomegalovirus replication | HFF cells, HCMV-luciferase reporter, 72 h; active compounds read low | activity change, negative = inhibition, % at 57.5 µM | actives 4.5% (n = 410,000); in the data active = activity change below about -60%; inconclusive = no clear call, values can overlap the other calls; inactive = above about -39%; note: % is set by controls: 0 for no effect and ±100 for the full control effect
#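 HFF cells seeded 16 h at 37C, treated with compounds, infected with luciferase-reporter HCMV at MOI 1 PFU/cell; luciferase read at 72 h post infection, normalized to buffer-only and Salinomycin controls.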
# HCV inhibitor: blocks hepatitis C virus | actives 3.4% (n = 340,000) | Potency, µM (doses to about 41.8 µM), inactives show top-dose activity change, negative = inhibition, actives largely listed as inhibitors | AID 651820 | Huh7.5.1 HCVcc-Cre infection, luciferase reporter, 44 h; note: potency is the fitted concentration of half-maximal effect; % is set by controls: 0 for no effect and ±100 for the full control effect
#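 Cells seeded at 1,000/well and cultured 4 h, then compounds added followed by HCVcc-Cre virus (~0.5 moi). After 44 h further culture, luciferase substrate was added, plates held 15 min at room temperature, and luminescence read for 15 sec.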
# The depositor's hits bear a star; ? = inconclusive; nt = no result given; [ ] = another dose, or the depositor's remark. Unless noted, calls come from the whole dose curve; as a rule, active = well fitted inhibition curve with a large enough effect; inconclusive = small, poorly fitted or top-dose-only effect, or another doubt; inactive = no such curve, though single readings can be large or run the other way.
SMILES,CHX counter,Pf growth 96h,Shiga inhibitor,Pf growth 48h,HCMV inh,HCV inhibitor
O=[N+]([O-])c1c(NCc2ccccc2)cc(N2CCc3ccccc3C2)c2nonc12,-3,?,20,17%,?,1.4µM*
COC(=O)C1=C(c2ccc(F)cc2OCc2ccccc2)C[C@@H]2CC[C@H]1N2C(=O)NCCc1ccc(F)cc1,nt,?,nt,12µM*,-11,?
CCOc1ccc(CNCCN2CCCC2)cc1,-2,?,-9,?,-21,?
COc1cc(CNC2CCCC2)cc(Cl)c1OCc1ccc(F)cc1,-4,99%,-11,?,34,1.3µM*
CC(OC(=O)COc1ccccc1Cc1ccccc1)C(=O)N(C)c1ccccc1 (stereo not given),nt,-10%,nt,?,3,-4%
COc1ccc(C2NC(=O)c3sc(=S)n(-c4ccccc4)c3N2)cc1 (stereo not given),-6,nt,-27,?,-25,-7%
COc1ccc(CN(CCc2c[nH]c3ccccc23)Cc2ccc(OC)cc2)cc1,nt,nt,nt,nt,4,?
O=C(CC1SC(=Nc2ccc(OC(F)F)cc2)N(CCC2=CCCCC2)C1=O)Nc1ccccc1F (stereo not given),15,2.6µM*,24,10µM*,37,-5%
Cc1ccc(C2C=C(c3ccccc3)Nc3nc(N4C(=O)CCC4=O)nn32)cc1 (stereo not given),1,6%,26,14%,-62*,-3%
COc1cc2c(c(OC)c1OC)-c1ccc(SC)c(=O)cc1C(N)CC2 (stereo not given),nt,nt,nt,nt,-88*,-10%
Cc1ccc(N=Cc2c(O)c3ccccc3oc2=O)cc1F,4,5%,7,13%,38,11%
COC(=O)CSc1nc2c(cnn2-c2ccc(F)cc2)c(=O)[nH]1,1,51%,-4,30%,21,7%
O=C(NCc1ccccc1)c1cnc2n(c1=O)CCS2,-3,-18%,-13,-9%,-4,1%
Cc1ccc(N(CC(=O)N2CCc3ccccc32)C2=NC(=O)CS2)cc1,-5,9.3µM*,-18,nt,8,6.3µM*
COc1ccc(NC(=O)C2Cc3c(-c4cccc(C(N)=O)c4)ccnc3O2)cc1OC (stereo not given),nt,nt,nt,nt,50,nt
O=C(Cc1ccc(F)cc1)Nc1c(C(=O)N2CCN(c3ncccn3)CC2)oc2ccccc12,-2,24%,2,-28%,?,-21%
CC1=C(C(=O)OCC2CCCO2)C(c2ccccc2OC(C)C)C2=C(CC(c3ccco3)CC2=O)N1 (stereo not given),1,27%,-17,3.3µM*,-27,-25%
COc1cccc(CNC(=O)COC(=O)c2ccc(-c3ccc(O)cc3)cc2)c1,nt,nt,nt,nt,5,nt
CCc1nc(SC)ncc1C(=O)N1CCN(c2cc(Cl)ccc2C)CC1,nt,nt,nt,nt,-1,nt
CCCc1n(CC(O)COC2CCCCC2)c2ccccc2[n+]1C (stereo not given),-2,-2%,-16,4.1µM*,-16,-19%
Cc1cccc(CCN2C(N(C)C)=NC[C@@H]2CC(C)C)c1,nt,?,nt,13µM*,-8,-21%
Fc1ccc(Cn2nnnc2C(c2ccc(Cl)cc2)N2CC=C(c3ccc(F)cc3)CC2)cc1 (stereo not given),3,46%,14,12µM*,-19,6%
Cc1cc(C(=O)C(=O)Nc2nncs2)c(C)n1-c1ccc(Cl)cc1,nt,nt,nt,nt,16,nt
COc1cc(/C=C2/C(=N)N3C(=NC2=O)SN=C3S(=O)(=O)C(C)C)ccc1OC(=O)c1ccco1,-2,?,12,-1%,33,10%
NC(=O)C1CCN(C(=O)C2CCC(=O)N(Cc3ccc(Cl)cc3)C2)CC1 (stereo not given),nt,nt,nt,nt,51,31%
SMILES,CHX counter,Pf growth 96h,Shiga inhibitor,Pf growth 48h,HCMV inh,HCV inhibitor
O=C(C[C@H]1CC[C@@H]2[C@H](COC[C@H](O)CN2Cc2cccc(C(F)(F)F)c2)O1)NCCc1ccccc1,nt,nt,nt,nt,-22,nt
Cc1ccc(NC(=O)c2ccc([N+](=O)[O-])cc2Cl)nc1,75*,342%,125*,234%,-2,-5%
CCOc1cc2c(cc1OCC)-n1cccc1C(c1cccc(F)c1)NC2 (stereo not given),-1,9.3µM*,-4,13µM*,58,?
Cc1nn(C)c(C)c1CNC(=O)c1cnn2c1NC(c1ccccc1)CC2C(F)(F)F (stereo not given),0,1%,-5,11%,?,-19%
COC(=O)C1=C(c2ccc(OCc3ccccc3)cc2)C[C@@H]2CC[C@H]1N2C(=O)NCCc1ccc(F)cc1,nt,nt,nt,nt,-28,nt
COc1cccc(C2c3[nH]c4ccccc4c3CCN2CCCn2cccn2)c1 (stereo not given),-2,?,-5,?,-10,-30%
Cc1ccc(Cl)cc1NC(=O)c1oc2ccc(S(=O)(=O)N3CCCCC3)cc2c1C,nt,nt,nt,nt,10,nt
Cc1cccc(NC(=O)[C@@H](NC(=O)N2C[C@H]3C[C@@H](C2)c2cccc(=O)n2C3)C(C)C)c1,2,5.2µM*,-4,18%,-19,-22%
Cc1nc(C(=O)NNC(=O)c2ccc(Cl)cc2)cs1,15,?,17,?,-101*,?
CC1CC(c2ccccc2)n2nc(NC(=O)c3ccco3)nc2N1 (stereo not given),-8,8.3µM*,-8,12%,8,2%
O=C(CCCN1C(=O)/C(=C\c2cccs2)SC1=S)Nc1ccccn1,-3,6%,-9,?,-97*,25µM*
O=C(/C=C/c1cccs1)Nc1nc(-c2ccccc2)cs1,40*,-29%,63*,?,-15,22µM*
NS(=O)(=O)c1cccc(NC(=O)CCCC2CCCCC2)c1,14,28%,60*,11%,1,10%
Oc1ccccc1C=NN1CCCCCC1,nt,nt,nt,nt,-30,-1%
COc1ccccc1Oc1ccc(-c2cnc3ccccc3n2)cc1[N+](=O)[O-],62*,69%,73*,?,-87*,?
COc1cccc(NC(=O)Cn2c(=O)n(CCCC(=O)NCc3ccc4c(c3)OCO4)c(=O)c3ccccc32)c1,nt,nt,nt,nt,18,nt
CSc1ccc(Cl)c(C(=O)Nc2ccc(C)cn2)c1,25*,2%,36,24%,4,1%
O=C(O)/C(=C\C(=O)c1ccccc1)Nc1ccccc1,51*,97%,83*,144%,nt,nt
CCCOc1ccc(-c2nc(-c3ccc([N+](=O)[O-])cc3)cs2)cc1,-1,62%,2,81%,19,-19%
Cc1ccc(C(=O)NC(Cc2ccccc2C(F)(F)F)C(=O)O)cc1 (stereo not given),nt,nt,nt,nt,-3,2%
CN(C)/C=C/C(=O)/C=C/c1cn(-c2ncc(C(F)(F)F)cc2Cl)c2ccccc12,-1,?,18,13µM*,21,-8%
Cc1cc2oc(C(=O)N(Cc3ccc(N(C)C)cc3)CC3CCCO3)c(C)c2cc1Cl (stereo not given),nt,nt,nt,nt,-2,nt
CCCN1C2CCCC1CC(NC(=O)c1cc(OC)cc(OC)c1)C2 (stereo not given),-1,?,-2,?,12,5%
COc1cccc(-c2nnc(SCCC(=O)O)n2C)c1,4,8%,-29,40%,29,-3%
CC(C)CN(C(=O)CN1CCCCCC1)c1c(N)n(CC(C)C)c(=O)[nH]c1=O,11,?,-5,-11%,52,11%
Cc1ccc(CN(Cc2cc3cc(C)ccc3[nH]c2=O)C(=O)N2CCOCC2)cc1,-1,?,3,6.6µM*,-19,11%
CC(C)(C)n1nc2c(c1NC(=O)Cc1ccc(F)cc1)CSC2,-8,10µM*,-15,nt,-24,7%
